This is one part of a sample in which hits are shown more often than they occur.
miR-122 inh: raises miR-122 sensor activity in Huh7 cells; activation, % at 12.5 µM; 340,000 compounds, 0.14% hits; Huh7 psiCHECK-miR122 Renilla luciferase sensor, 48 h;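 active means mean activation of 30% or more, with every replicate also reaching 30%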;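 further: 0% = median of neutral control wells and 100% = median of positive control wells; higher luciferase signal means stronger suppression of miR-122 activity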
Numbers without * were called inactive.

Screening COc1ccccc1NC(=O)N(C)C[C@H]1Oc2ncc(C#CCC(C)C)cc2C(=O)N([C@@H](C)CO)C[C@H]1C returned miR-122 inh -3.
For CCCN(C)C[C@@H]1Oc2cc(C#CC(C)C)ccc2S(=O)(=O)N([C@@H](C)CO)C[C@@H]1C the results were miR-122 inh 5.
C[C@H]1CN([C@@H](C)CO)C(=O)c2cccc(NC(=O)C3CC3)c2O[C@@H]1CN(C)Cc1ccc(C(F)(F)F)cc1 was read as miR-122 inh -113.
C/C=C/c1ccc2c(c1)O[C@H](CN(C)CCC)[C@H](C)CN([C@H](C)CO)S2(=O)=O was read as miR-122 inh -1.
For CCC(=O)N1[C@H](CO)[C@H](c2ccccc2)[C@@H]1CN(CC)C(=O)c1cccc(F)c1 the results were miR-122 inh -250.
`CCCC#Cc1cnc2c(c1)C(=O)N([C@H](C)CO)C[C@H](C)[C@H](CN(C)C(=O)C1CC1)O2` gave miR-122 inh -12.
`C[C@H]1CCCCO[C@@H](CN(C)CC2CCCCC2)[C@@H](C)CN([C@@H](C)CO)C(=O)c2cc(NC(=O)Nc3cccc4ccccc34)ccc2O1` gave miR-122 inh 33*.
For C[C@@H]1CN([C@H](C)CO)S(=O)(=O)c2ccc(C3=CCCCC3)cc2O[C@@H]1CN(C)Cc1ccccc1 the results were miR-122 inh -92.
`CC(C)CC#Cc1cnc2c(c1)C(=O)N([C@@H](C)CO)C[C@@H](C)[C@@H](CN(C)C(=O)NC1CCCC1)O2` gave miR-122 inh 14.
`C[C@@H]1CN([C@@H](C)CO)C(=O)c2cc(/C=C/c3ccccc3)cnc2O[C@H]1CN(C)S(=O)(=O)c1ccc(F)cc1` gave miR-122 inh 3.
Screening C[C@@H]1CN([C@H](C)CO)C(=O)c2cc(-c3cccc(F)c3)cnc2O[C@@H]1CN(C)S(C)(=O)=O returned miR-122 inh 10.
`COCC#Cc1cnc2c(c1)C(=O)N([C@H](C)CO)C[C@@H](C)[C@H](CN(C)C(=O)C1CCOCC1)O2` gave miR-122 inh 4.
`CC(C)C#Cc1ccc2c(c1)O[C@H](CN(C)C(=O)CC1CC1)[C@@H](C)CN([C@H](C)CO)S2(=O)=O` gave miR-122 inh -29.
C[C@@H]1CN([C@@H](C)CO)S(=O)(=O)c2ccc(C#C[C@@H](C)O)cc2O[C@@H]1CN(C)C was read as miR-122 inh 6.
C[C@H]1CN([C@@H](C)CO)C(=O)c2cc(/C=C/c3ccccc3)cnc2O[C@@H]1CN(C)C(=O)Nc1ccccc1F was read as miR-122 inh 0.
COc1ccccc1NC(=O)N(C)C[C@H]1Oc2ncc(C#CCC(C)C)cc2C(=O)N([C@H](C)CO)C[C@@H]1C was read as miR-122 inh 6.
Screening C[C@H]1CN([C@@H](C)CO)C(=O)c2cc(-c3cccc(F)c3)cnc2O[C@H]1CN(C)Cc1cncnc1 returned miR-122 inh 4.
`CC(C)NC(=O)N(C)C[C@@H]1Oc2ncc(C3=CCCCC3)cc2C(=O)N([C@H](C)CO)C[C@H]1C` gave miR-122 inh 4.
CC(C)CC#Cc1ccc2c(c1)O[C@H](CN(C)C(=O)NC1CCCC1)[C@@H](C)CN([C@H](C)CO)S2(=O)=O was read as miR-122 inh -56.
`Cc1nn(C)cc1NC(=O)C[C@@H]1CC[C@H]2[C@@H](COc3ccc(NC(=O)Nc4cccc(Cl)c4)cc3C(=O)N2C)O1` gave miR-122 inh 48*.
C[C@H](CO)N1C[C@H](C)[C@@H](CN(C)C(=O)C2CCCCC2)Oc2ncc(C3=CCCC3)cc2C1=O was read as miR-122 inh 2.
CCC(=O)N(C)C[C@H]1Oc2ncc(C#CC3(O)CCCC3)cc2C(=O)N([C@H](C)CO)C[C@@H]1C was read as miR-122 inh -6.
For CNC[C@H]1Oc2cc(C#CCC3CCCC3)ccc2S(=O)(=O)N([C@@H](C)CO)C[C@@H]1C the results were miR-122 inh -14.
`Cc1nn(C)cc1NC(=O)C[C@H]1CC[C@@H]2[C@H](COc3ccc(NC(=O)Nc4cccc(Cl)c4)cc3C(=O)N2C)O1` gave miR-122 inh 69*.
C[C@H](CO)N1C[C@H](C)[C@@H](CN(C)CC2CCOCC2)Oc2ncc(-c3ccc(F)cc3)cc2C1=O was read as miR-122 inh 2.
For CCN1CCN(Cc2ccc(NC(=O)c3ccc(C)c(NC(=O)c4c[nH]c5cc(C(F)(F)F)ccc5c4=O)c3)cc2C(F)(F)F)CC1 the results were miR-122 inh 33*.
`C[C@@H]1CN([C@H](C)CO)C(=O)c2cc(-c3ccc(F)cc3)cnc2O[C@H]1CN(C)Cc1ccc(C(=O)O)cc1` gave miR-122 inh 7.
`C[C@@H]1CN([C@H](C)CO)S(=O)(=O)c2ccc(/C=C/c3ccccc3)cc2O[C@H]1CN(C)C(=O)c1cccnc1` gave miR-122 inh -16.
Screening CCN(CC)CCNc1nc(-c2ccccc2)nnc1C(F)(F)F returned miR-122 inh 44*.
C[C@@H]1CN([C@H](C)CO)C(=O)c2cc(-c3cccc(C#N)c3)cnc2O[C@H]1CN(C)C(=O)C1CCCCC1 was read as miR-122 inh 4.
`COC(=O)C[C@@H]1CC[C@@H]2[C@@H](COc3ccc(NC(=O)Nc4cccc(C#N)c4)cc3C(=O)N2C)O1` gave miR-122 inh 48*.
For O=C(COc1cccc2ccccc12)Nc1nc2ccccc2[nH]1 the results were miR-122 inh 32*.
C[C@@H]1CN([C@H](C)CO)C(=O)c2cc(C#Cc3cccnc3)cnc2O[C@@H]1CN(C)Cc1ccncc1 was read as miR-122 inh 8.
`C[C@@H]1CN([C@@H](C)CO)C(=O)c2cc(C3=CCCCC3)cnc2O[C@@H]1CN(C)Cc1ccccc1C(=O)O` gave miR-122 inh 4.
CCCC(=O)Nc1ccc2c(c1)OC[C@@H](C)N(C(C)=O)C[C@H](C)[C@@H](OC)CN(C)C2=O was read as miR-122 inh 0.
For Cc1ccc(S(=O)(=O)N2CC[C@@H]3[C@@H](CO)Nc4ccc(-c5ccccc5F)cc4[C@@H]32)cc1 the results were miR-122 inh -154.
Screening COc1ccccc1S(=O)(=O)N(C)C[C@H]1Oc2ncc(-c3ccc(C)cc3)cc2C(=O)N([C@@H](C)CO)C[C@@H]1C returned miR-122 inh -3.
`CNC(=O)C[C@@H]1CC[C@@H]2[C@@H](COc3ccc(NC(=O)c4ccccc4F)cc3C(=O)N2C)O1` gave miR-122 inh 53*.
`COc1cccc(-c2ccc3c(c2)O[C@@H](CN(C)CC2CC2)[C@@H](C)CN([C@H](C)CO)S3(=O)=O)c1` gave miR-122 inh 5.
For COc1ccc(S(=O)(=O)Nc2cccc3c2O[C@@H](CN(C)Cc2ccc(C(F)(F)F)cc2)[C@H](C)CN([C@H](C)CO)C3=O)cc1 the results were miR-122 inh -102.
For C[C@H](CO)N1C[C@H](C)[C@H](CN(C)Cc2ccccc2)Oc2ncc(-c3cncnc3)cc2C1=O the results were miR-122 inh 0.
C[C@H](CO)N1C[C@H](C)[C@H](CN(C)C(=O)Cc2ccccc2)Oc2ncc(C#CC3(O)CCCC3)cc2C1=O was read as miR-122 inh 4.
CC(C)CC#Cc1cnc2c(c1)C(=O)N([C@@H](C)CO)C[C@@H](C)[C@@H](CN(C)CC1CCOCC1)O2 was read as miR-122 inh -1.
For COc1ccc(S(=O)(=O)Nc2cc(Cl)ccc2OC)cc1 the results were miR-122 inh -138.
`C[C@H](CO)N1C[C@H](C)[C@H](CN(C)C(=O)C2CCOCC2)Oc2ncc(/C=C/c3ccccc3)cc2C1=O` gave miR-122 inh 3.
Screening C=CCc1c(OC)ccc2ccc(=O)oc12 returned miR-122 inh 32*.
For COc1ccc(NC(=O)N(C)C[C@@H]2Oc3ncc(C4=CCCC4)cc3C(=O)N([C@H](C)CO)C[C@H]2C)cc1 the results were miR-122 inh -6.

High-throughput results: PubChem BioAssay, Broad Institute
